The results in this text go back to PubChem BioAssay AID1259421 (Broad Institute, 2018).

Each structure is given as a SMILES string. Values joined by “and” are separate entries in the source; they are usually repeats but may differ in a detail not shown here. Identical values can stand only once. Among all 6,400 compounds or so, about 610 (9.5%) were called active. Rule as the data show it: active = activity change below about -70%; inconclusive = no clear call, values can overlap the other calls; inactive = above that. What follows is part of a selection rich in actives, with near analogues and random picks from the rest. More than one record can exist for a structure, and the calls need not agree.

The nature of this assay: Toxoplasma gondii ME49Luc growth in HeLa cells, luciferase, no IFN-y, primary screen (AID 1259421). Particulars: T. gondii ME49Luc in HeLa, 72 h, stronger effect = lower value, concentration not given here.
As to `C=C1/C(=C\C=C2/CCC[C@]3(C)[C@@H]([C@H](C)CC[C@@H](O)C(C)C)CC[C@@H]23)C[C@@H](O)C[C@@H]1O`, the activity change, negative = inhibition is 3.62% (inactive).
Turning to `COc1cc2c(Oc3ccc(NC(=O)C4(C(=O)Nc5ccc(F)cc5)CC4)cc3F)ccnc2cc1OCCCN1CCOCC1`, the activity change, negative = inhibition is -67.4% (inactive).
Consider `O=c1[nH]c(=O)n([C@H]2CC(O)[C@@H](CO)O2)cc1/C=C/Br` (stereo not given in full), for which the activity change, negative = inhibition is 8.12% (inactive).
Under `COc1ccc(CN(CCN(C)C)c2ncccn2)cc1` stands 10.1% (inactive) and 11.2% (inactive).
As for `c1ccc2sc(SN3CCOCC3)nc2c1`, the activity change, negative = inhibition is 17.7% (inactive).
Take `NCCC(O)(P(=O)(O)O)P(=O)(O)O`: the activity change, negative = inhibition is -2.86% (inactive).
In the case of `CC(C)(C)c1nc(-c2cccc(NS(=O)(=O)c3c(F)cccc3F)c2F)c(-c2ccnc(N)n2)s1`, the activity change, negative = inhibition was -88.1% (active).
Consider `C#CCN(C)CCCOc1ccc(Cl)cc1Cl`, for which the activity change, negative = inhibition is 20.2% (inactive) and 29.2% (inactive).
For `CN([NH2+][O-])c1cc(O)ccc1O`, the activity change, negative = inhibition was 11.6% (inactive).
Take `C[C@@H]1O[C@@]2(CS1)CN1CCC2CC1` (racemic): the activity change, negative = inhibition was 6.56% (inactive).
Regarding `CC1=C(/C=C/C(=C/C=C/C(C)=C/C(=O)O)c2ccc(C)cc2)C(C)(C)CCC1`, the activity change, negative = inhibition was 20.2% (inactive).
Turning to `CC(C)OC(=O)c1cc2c(OCC(O)CNC(C)(C)C)cccc2[nH]1` (stereo not given), the activity change, negative = inhibition was 5.25% (inactive) and 2.42% (inactive).
As for `CCCOc1ccc2nc(NC(=O)OC)sc2c1`, the figure is 106% (inactive); as for `CC1(C)S[C@H]2[C@@H](NC(=O)[C@@H](NC(=O)N3CCN(S(C)(=O)=O)C3=O)c3ccccc3)C(=O)N2[C@@H]1C(=O)O`, 5.45% (inactive); as for `CCCCCCCC/C=C/C(=O)O`, 1.14% (inactive).
Regarding `CN(C)Cc1ccc(S(=O)(=O)n2ccc(/C=C/C(=O)NO)c2)cc1`, the activity change, negative = inhibition is -84.8% (active).
On to `O=C(O)c1ccc(-c2c[nH]c3ncc(-c4ccccc4)cc23)cc1C1CCCC1`, for which the activity change, negative = inhibition was -82.2% (active).
Under `CCC(C)(C)C(=O)O` stands 9.3% (inactive).
Under `CCOc1ccn(-c2ccc(F)cc2)c(=O)c1C(=O)Nc1ccc(Oc2ccnc(N)c2Cl)c(F)c1` stands 0.966% (inactive); under `C=C[C@H]1CN2CC[C@H]1C[C@@H]2[C@H](O)c1ccnc2ccc(OC)cc12`, -4.38% (inactive).
As for `CC(C)N1c2ccccc2C(c2ccc(F)cc2)C1/C=C/C(O)CC(O)CC(=O)O` (stereo not given), the activity change, negative = inhibition was -15.2% (inactive).
Under `O=C(CCCCCCC(=O)Nc1ccccc1)NO` stands -84% (active) and -91.4% (active) and -89.3% (active); under `O=C(Nc1ccc(Cl)cc1)Nc1ccc(Cl)c(C(F)(F)F)c1`, -76.9% (active); under `CC[C@@H]1Cn2c(c3nc(-c4ccccc4)nc-3n(C)c2=O)N1`, 8.44% (inactive) and 12.6% (inactive).
For `COc1ccc(-c2cnc3c(-c4cccc5ncccc45)cnn3c2)cc1`, the activity change, negative = inhibition is 2.75% (inactive).
On to `N[C@@]1(C(=O)O)CC[C@H]2[C@H](C(=O)O)[C@H]21`, for which the activity change, negative = inhibition is 6.82% (inactive).
Regarding `Cc1ccc(S(N)(=O)=O)cc1`, the activity change, negative = inhibition is 13.5% (inactive).
As for `Cn1cnnc1Sc1c([N+](=O)[O-])ncn1C`, the activity change, negative = inhibition was 23.4% (inactive) and 9.93% (inactive).
Take `O=c1[nH]c2ccccc2c(=O)n1CCCN1CCN(c2ccccc2)CC1`: the activity change, negative = inhibition was 11.8% (inactive).
`CC(=O)OC(C)(C)[C@@H]1Cc2cc3ccc(=O)oc3cc2O1`: the activity change, negative = inhibition is -5.08% (inactive).
As for `O=C1NC(=O)/C(=C\c2ccc(-c3ccc(F)cc3)o2)S1`, the figure is 32.3% (inactive); as for `COc1ccc(-c2coc3cc(O)ccc3c2=O)c(O)c1O`, 2.93% (inactive); as for `Nc1nc2c(c(=O)[nH]1)N(C=O)[C@@H](CNc1ccc(C(=O)N[C@@H](CCC(=O)O)C(=O)O)cc1)CN2`, 22.2% (inactive).
With `Cn1c(=O)c2c(ncn2CCOC(=O)C(C)(C)Oc2ccc(Cl)cc2)n(C)c1=O`, the activity change, negative = inhibition is 7.49% (inactive).
Under `CC(=O)N1CCN(CCOc2ccc(C3CCN(C4=Nn5c(nnc5C(F)(F)F)CC4)CC3)cc2)CC1` stands 7.85% (inactive).
As for `FC(F)OC(Cl)C(F)(F)F` (stereo not given), the figure is 4.04% (inactive); as for `Clc1ccc(CO/N=C(\Cn2ccnc2)c2ccc(Cl)cc2Cl)c(Cl)c1`, -81.5% (active) and 40% (inactive); as for `OC[C@@H](O)[C@@H](O[C@@H]1O[C@H](CO)[C@H](O)[C@H](O)[C@H]1O)[C@H](O)[C@@H](O)CO`, 24% (inactive).
Turning to `N#C/C(=C(\N)Sc1ccc(N)cc1)c1ccccc1C(F)(F)F`, the activity change, negative = inhibition is 9.63% (inactive).
Turning to `CCCSc1nc(N[C@@H]2C[C@@H]2c2ccc(F)c(F)c2)c2nnn([C@@H]3C[C@H](OCCO)[C@H](O)[C@H]3O)c2n1`, the activity change, negative = inhibition is 5.35% (inactive).
As for `COc1ccc(C[C@H](NC(=O)[C@H](C)NC(=O)CN2CCOCC2)C(=O)N[C@@H](Cc2ccccc2)C(=O)[C@]2(C)CO2)cc1`, the activity change, negative = inhibition was -76% (active).
Take `Oc1c(Br)cc(Br)c2cccnc12`: the activity change, negative = inhibition was -63.3% (inactive).
In the case of `COc1ccc(NS(=O)(=O)c2ccc(I)cc2)cc1N1CCN(C)CC1`, the activity change, negative = inhibition was 0.621% (inactive) and -5.09% (inactive).
Regarding `Cc1ccc(C(=O)N(CCCN)[C@@H](c2oc3cc(Cl)ccc3c(=O)c2Cc2ccccc2)C(C)C)cc1`, the activity change, negative = inhibition is -80.4% (active).
For the compound `NC(=S)N/N=C/c1ccncc1`, the activity change, negative = inhibition is 6.58% (inactive).
As to `NC(N)=NCCC[C@H](N)C(=O)NCC(=O)N[C@@H](CC(=O)O)C(=O)N[C@@H](CO)C(=O)O`, the activity change, negative = inhibition is 12.1% (inactive).
Consider `CC(=O)Nc1ccc(C(=O)O)cc1`, for which the activity change, negative = inhibition is 5.72% (inactive).
`CCN(CC)c1ccc(C(=C2C=CC(=[N+](CC)CC)C=C2)c2ccccc2)cc1`: the activity change, negative = inhibition was -79.9% (active).
Under `Oc1ccc(Nc2nc(-c3ccc(Cl)cc3)cs2)cc1` stands 28.7% (inactive); under `O=C1N[C@@H]2[C@@H](O)[C@@H](O)[C@H](O)[C@@H](CO)N2C1=O`, 11.7% (inactive).
